Gal4-VP16 FLuc: Gal4-VP16 reporter inhibition counter-screen. Drosophila S2 Gal4-VP16 UAS-luciferase, luminescence, 20 h. Potency, µM (titrated, usually from 53.6 µM), for the others: at the highest dose activity, negative = inhibition, actives largely listed as inhibitors. 310,000 compounds, 3.5% hits;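 also: Gal4-VP16 expression switched on by copper sulfate through the metallothionein promoter; potency is read from the fitted curve at half-maximal effect; nearly all actives have a fitted effect of over 50% in size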
FBPA coupling cs: coupling enzyme interference in Giardia aldolase counter-screen; activity change, negative = inhibition, % at 58.2 µM, hits read low; coupling enzyme system counterscreen, AmpLite Red fluorescence; 290,000 compounds, 0.67% hits; in the data active = activity change below about -30%
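Fluorescence at 525 nm excitation and 598 nm emission measured inhibition of the coupled detection system without aldolase. Compounds (at 57.5 uM final) were preincubated 10 min at room temperature with coupling enzyme reagent before a 20 min substrate/AmpLite Red step.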
RORg inh: inhibitors of mouse ROR gamma transcriptional activity | Potency, µM (doses to about 53.6 µM), inactives show top-dose activity change, negative = inhibition, actives largely listed as inhibitors | P51450 | 310,000 compounds, 5.4% hits | Drosophila S2 Gal4-RORgamma UAS-luciferase reporter, 20 h; also: potency is read from the fitted curve at half-maximal effect; nearly all actives have a fitted effect of over 60% in size
Target sequence (P51450 whole entry, looked up, the tested form may be a part): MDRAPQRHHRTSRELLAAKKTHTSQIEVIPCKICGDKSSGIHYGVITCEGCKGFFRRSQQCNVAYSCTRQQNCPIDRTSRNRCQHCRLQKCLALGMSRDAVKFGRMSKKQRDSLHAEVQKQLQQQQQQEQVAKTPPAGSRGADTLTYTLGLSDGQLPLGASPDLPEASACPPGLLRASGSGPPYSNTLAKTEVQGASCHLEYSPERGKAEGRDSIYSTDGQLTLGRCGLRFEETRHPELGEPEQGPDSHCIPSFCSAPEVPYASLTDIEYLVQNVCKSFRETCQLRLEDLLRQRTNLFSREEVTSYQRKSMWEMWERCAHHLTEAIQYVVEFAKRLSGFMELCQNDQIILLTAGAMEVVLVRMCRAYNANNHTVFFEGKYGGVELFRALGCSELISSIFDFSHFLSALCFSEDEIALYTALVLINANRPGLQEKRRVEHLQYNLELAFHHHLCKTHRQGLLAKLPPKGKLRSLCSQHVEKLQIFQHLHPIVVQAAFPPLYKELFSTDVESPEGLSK
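Using a luciferase readout, inhibitors were identified by reduced reporter activity in Drosophila cells coexpressing a copper-inducible Gal4–ROR gamma fusion and UAS-driven Photinus luciferase, incubated 20 hr after 700 uM copper sulfate.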
TSHR antagonist: human thyrotropin receptor antagonism. AID 504810. 330,000 compounds, 0.2% hits. activity change, negative = inhibition, % at 11.5 µM. TSHR-expressing cells, TSH-stimulated cAMP HTRF, 2 h; stronger effect = lower value. P16473;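 active = activity change below a set negative limit, meaning inhibition stronger than a set level, cut at about -70% in these data; inconclusive = activity change between two set negative limits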
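TSHR-expressing cells, 200/well, pre-treated with compound, then stimulated with EC80 TSH (4nM final) for 2 hours at 37 deg C. cAMP measured by competitive HTRF: anti-cAMP cryptate antibody in lysis buffer plus cAMP-d2, read after 30 minutes at room temperature.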
ELG1 DNA repair: blocks ELG1-dependent DNA repair in HEK293T cells; Potency, µM (highest dose often 46.1 µM), for inactives: at the highest dose activity change, negative = inhibition, most hits filed as inhibitors; HEK293T ELG1-luciferase reporter, luminescence, 16 h; DNA damage induced by 5-fluorouridine; 330,000 compounds, 2.3% hits; AID 504467; also: potency is read from the fitted curve at half-maximal effect; nearly all actives have a fitted effect of over 55% in size
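Overnight (16 hr) co-exposure of 2,000 cells/well to 5-fluorouridine and compound at 37 °C preceded detection. Luciferase was quantified via ONE-Glo luminescence; loss of signal denotes inhibition.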
The depositor's hits bear a star; u = inconclusive; x = not tested or not shown; [ ] = another dose, or the depositor's remark. This is a sample that favours compounds with a hit; in the whole collection about 8% have one here. Unless noted, calls follow the shape of the dose curve; as a rule, active = well fitted curve in the direction sought with a large enough effect; inconclusive = small, poorly fitted or top-dose-only effect, or another doubt; inactive = no such curve, though single readings can be large; an effect the other way counts as inactive or inconclusive. % is scaled to controls: 0 for no effect and ±100 for the full control effect.

SMILES	Gal4-VP16 FLuc	FBPA coupling cs	RORg inh	TSHR antagonist	ELG1 DNA repair
Cn1cccc1C(=O)N1CCC2(CCCN(Cc3ccc(C#N)cc3)C2)CC1	-5%	-4	-20%	x	x
O=[N+]([O-])c1cccc(Cl)c1	5%	x	3%	x	x
CCC(C)(C)C1CCC2(CC1)NC(=O)N(CC(=O)NC(C)CCc1ccccc1)C2=O (stereo not given)	x	x	x	-18	1%
Cc1ccc(/C=C2/CNC/C(=C\c3ccc(C)cc3)C2=O)cc1	7.1µM*	1	3.5µM*	x	x
CCOc1cccc(C(=O)NC(=S)Nc2ccc(N3CCCC3)cc2)c1	6.3µM*	-9	2.2µM*	-9	0%
COC(=O)c1ccc(C2SCC(=O)N2Cc2ccccc2)cc1 (stereo not given)	2%	4	-17%	-1	u
Cc1[nH]n(-c2ccccc2)c(=O)c1C=Nc1ccc(S(=O)(=O)NC(N)=O)cc1	-20%	2	-10%	5	3%
CCOC(=O)C1=NN(C(=O)c2ccc(C)cc2)C(O)(c2ccc(Cl)cc2)C1 (stereo not given)	u	7	u	11	10%
COc1ccc(-c2nc3c(c4c2C[C@H](c2ccccc2)OC4)CN(S(=O)(=O)c2ccc(C)cc2)CC3)c(C)c1	x	2	x	x	x
C/C(=N\Nc1nc2ccccc2[nH]1)c1ccc(N2CCOCC2)cc1	u	0	3.2µM*	1	u
CCC(C)Nc1nc(-c2cccc(OC)c2O)nc2ccccc12 (stereo not given)	-14%	1	16%	41	18%
Cc1ccccc1NC(=O)C(=Cc1ccc(C(=O)O)cc1)C(=O)Nc1ccccc1C	u	10	7.9µM*	1	12µM*
C=CCNC(=S)/N=c1/ccccn1CCC	u	3	5µM*	4	-3%
COc1ccc(-c2nnc(SCC(=O)NCc3ccco3)o2)cc1	u	4	0.56µM*	-3	26%
O=C1CC(N2CCN(c3ccccn3)CC2)C(=O)N1c1ccc(F)cc1 (stereo not given)	8%	5	-9%	13	17%
CC(=O)NC1=NC(=O)/C(=C/c2cn(C(C)=O)nc2-c2ccccc2)S1	12%	2	13%	-24	21µM*
O=C(Nc1ccc(S(=O)(=O)N2CCCC2)cc1)c1cccs1	2%	1	36%	18	7%
C=CCNC(=S)N/N=C1\CCS(=O)(=O)c2ccccc21	u	1	18µM*	-5	u
O=C1CC(SC(=NCc2ccc3c(c2)OCO3)Nc2ccccc2)C(=O)N1 (stereo not given)	13%	-1	1%	1	11%
C(=C\c1ccccc1)/C=N/Nc1nc2ccccc2[nH]1	5µM*	1	3.2µM*	10	u
CCC(C)c1cc([N+](=O)[O-])cc([N+](=O)[O-])c1OC(=O)OC(C)C (stereo not given)	u	-8	u	x	x
C=CCn1c(CC(C)(C)C)nc2ccccc21	-6%	2	11µM*	0	-2%
Fc1ccccc1N=C1NN=C(c2ccccc2)CS1	-17%	2	u	-11	u
COc1ccc([C@@H]2CC(=O)c3c(O)cc(O[C@H]4O[C@@H](CO[C@H]5O[C@@H](C)[C@@H](O)[C@@H](O)[C@@H]5O)[C@@H](O)[C@@H](O)[C@@H]4O)cc3O2)cc1O	4%[17 µM]	3	12%[2.98 µM]	x	x
Cn1c(=O)n(Cc2ccc(F)cc2)c(=O)c2c1nc1n2CCCN1Cc1ccccc1	u	0	-5%	-8	21µM*
SMILES	Gal4-VP16 FLuc	FBPA coupling cs	RORg inh	TSHR antagonist	ELG1 DNA repair
COc1ccc2nc(NC(=O)C3CCCN3S(=O)(=O)c3ccc(C)cc3)sc2c1 (stereo not given)	-6%	-4	35%	-9	23µM*
O=C(CCc1ccccc1)NNC(=O)c1ccccn1	u	-2	10µM*	5	u
COc1ccc(O)c(/C=N/NC(=S)Nc2cccc(S(=O)(=O)N(C)C)c2)c1	u	3	u	5	u
O=C(CNC(=O)c1ccc(Cl)cc1)NNc1c(F)c(F)cc(F)c1F	x	x	x	2	16%
O=C(CC1NCCC[C@H]1O)Cn1cnc2cc(Br)c(Cl)cc2c1=O (stereo not given in full)	6%	x	0%	x	x
Cc1ccc(-c2nc3cc(N)ccc3o2)c(C)c1	-23%	-3	11µM*	-10	u
CN(C)c1ccc(/C=C(\C#N)c2ccccn2)cc1	7.9µM*	-3	7.1µM*	2	u
CCOC(=O)c1c2ccc(OCC(=O)N/N=C/c3ccc(Cl)cc3)cc2n2ccccc12	12%	-12	11%	4	3%
CC1(C)C2CC=C(/C=N/NC(=O)c3ccccc3O)C1C2 (stereo not given)	u	2	8.9µM*	-1	2%
Cc1ccc(C)c(NC(=S)N=Nc2c(O)n(C)c3ccc(S(=O)(=O)N4CCOCC4)cc23)c1	1.1µM*	-3	0.63µM*	-1	u
CN1CCC(N(C)C(=S)NC(=O)c2cc(-c3cccc(Br)c3)nc3ccccc23)CC1	0.89µM*	2	0.25µM*	-6	-3%
CCCOc1cccc(C(=O)NCCNC(=O)c2ccco2)c1	-8%	1	9%	2	-2%
c1ccc(-c2ncc(CSc3nncn3-c3ccccc3)s2)cc1	16%	0	-33%	16	-1%
CCOc1ccc(N2C(=O)CC(N3CCN(c4ccc([N+](=O)[O-])cc4)CC3)C2=O)cc1 (stereo not given)	u	1	28%	24	5%
COc1cc(NC(=O)c2cc3c(Cl)nc4ccccc4c3s2)cc(OC)c1OC	1%	3	15%[10 µM]	4	6.5µM*
O=C(N/N=C/c1ccc([N+](=O)[O-])o1)C(O)c1ccccc1 (stereo not given)	-27%	0	3%	-2	u
Fc1ccc(Nc2nc(NCc3ccco3)c3ccccc3n2)cc1	u	0	u	-25	23µM*
CCC(C)(C)NC(=O)C(c1ccc(F)cc1)N(CCOC)C(=O)CCC(=O)Nc1nccs1 (stereo not given)	-9%	1	-35%	5	-2%
CCCCCCCCNc1ncnc2ccccc12	0.35µM*	4	2.2µM*	u	u
CC(C)(C)C(=O)NC(=S)Nc1ccc(F)cc1	u	6	10µM*	9	u
CCn1cc(C(=O)O)c(=O)c2cnc(N3CCN(C(=S)NC(=O)c4ccccc4)CC3)nc21	1%	2	2.5µM*	-9	7%
CN(CC(=O)NCCc1ccc(S(N)(=O)=O)cc1)CC(=O)Nc1cccc(F)c1	x	x	x	6	18%
CCN(CC(=O)Nc1ccc(NC(C)=O)cc1)C(=O)c1ccc2c(c1)S(=O)(=O)N=C1CCCCCN12	x	x	x	-2	8%
CCOC(=O)C(=N/O)/C(C)=N/NC(=O)C(=O)Nc1cc(Cl)ccc1Cl	22µM*	1	11µM*	-9	u
COc1cc([N+](=O)[O-])cc(/C=N/NC(=O)C(C)Nc2cccc3ccccc23)c1O (stereo not given)	0.5µM*	-28	0.4µM*	-5	u
O=C(CCN1CCOCC1)Nc1cc(C(=O)Nc2ccc(Cl)cc2)ccc1N1CC2CC(C1)c1cccc(=O)n1C2 (stereo not given)	11%	1	2%	-1	u
COC(=O)c1ccc(C(NC(=O)OCc2ccccc2)/C(F)=C/[C@@H](C)C(=O)NCc2ccc(-c3ccccc3)cc2)cc1 (stereo not given in full)	-20%	2	42%	-6	25%
O=C(c1ccc(Cn2c(=O)[nH]c3ccccc3c2=O)cc1)N1CCN(c2ccc(Cl)cc2)CC1	-19%	0	u	-8	23µM*
Cc1cc(C)nc(N2CCN(C(=O)CCC(=O)Nc3nnc(C(C)C)s3)CC2)n1	7%	4	8%	9	u
